Measurements: PubChem BioAssay (NCATS)
Values joined by “and” are separate entries in the source; they are usually repeats but may differ in a detail not shown here. Equal values may be shown once. Records with an inconclusive call do not appear. A number with no mark means an inactive call. Active and inactive are the calls of the source. Calls follow the shape of the dose curve; as a rule, active = well fitted cell-killing curve with a large enough effect; inconclusive = small, poorly fitted or top-dose-only effect; inactive = no such curve, though single readings can be large or run the other way.

experiment: qHTS of pediatric cancer cell lines to identify multiple opportunities for drug repurposing: Confirmatory screen for TC32 cells (AID 1347118); conditions: TC32 Ewing sarcoma cells viability qHTS; series mostly up to 45.9 µM; activity change, negative = cytotoxicity: at the top concentration;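 also: cells exposed to compound for 48 h before the read; nearly all actives have a fitted effect of over 65% in size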
Method in brief: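 Luminescent ATP read-out (CellTiter-Glo) of metabolically active TC32 cells after 48 h exposure. Concentration-response curves came from 11-point (MIPE, 0.78 nM–46 µM) or 8-point (NPC, 0.59 nM–46 µM) primary titrations; follow-up used 11 points.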
% is scaled to controls: 0 for no effect and ±100 for the full control effect; potency is read from the fitted curve at half-maximal effect.

Compound | Potency | activity change, negative = cytotoxicity
CNC1CCC(N(Cc2cccc(-c3ccncc3)c2)C(=O)c2sc3c(F)ccc(F)c3c2Cl)CC1 (stereo not drawn) | 13.1 µM (active) | 
CCOc1ccc(Nc2nc(-c3c(C)nc4ccccn34)cs2)cc1 | 0.117 µM (active) | 
CC[C@]1(O)C[C@@H]2CN(CCc3c([nH]c4ccccc34)[C@@](C(=O)OC)(c3cc4c(cc3OC)N(C)[C@H]3[C@@](O)(C(=O)OC)[C@H](OC(C)=O)[C@]5(CC)C=CCN6CC[C@]43[C@@H]65)C2)C1 | 465 nM (active) and 827 nM (active) | 
O=C(O)c1ccc(-c2cc3cccnc3c(-c3ccc4nonc4c3)n2)cc1 | 2.61 µM (active) | 
CN(C)C1CCN(C(=O)c2ccc(NC(=O)Nc3nc(N4CCOCC4)nc(N4CCOCC4)n3)cc2)CC1 | 0.0657 µM (active) | 
CC(=O)Nc1ccc([C@H](C)C(=O)Nc2ncc(C(C)C)s2)cc1 | 7.37 µM (active) | 
CC(C)n1nc(-c2ccc3oc(N)nc3c2)c2c(N)ncnc21 | 0.0465 µM (active) | 
COc1cc2ncnc(Nc3ccc(F)c(Cl)c3)c2cc1OCCCN1CCOCC1 | 33.9 µM (active) | 
NS(=O)(=O)c1cccc2c1C(=O)c1cccc(O)c1C2=O | 0.827 µM (active) | 
NC1=N[C@@]2(c3cc(NC(=O)c4ccc(F)cn4)ccc3F)COC[C@@H]2CS1 |  | -0.263%
CN[C@@H](C)C(=O)N[C@H]1CN(C(=O)CC(C)C)CC[C@H]2CC[C@@H](C(=O)NC(c3ccccc3)c3ccccc3)N2C1=O | 8.27 µM (active) | 
CO[C@H]1C[C@@H]2CC[C@@H](C)[C@@](O)(O2)C(=O)C(=O)N2CCCC[C@@H]2C(=O)O[C@H]([C@H](C)C[C@@H]2CC[C@H](OP(C)(C)=O)[C@H](OC)C2)CC(=O)[C@H](C)C=C(C)[C@@H](O)[C@@H](OC)C(=O)[C@H](C)C[C@H](C)C=CC=CC=C1C | 10.4 µM (active) | 
OC[C@H]1O[C@@H](n2cnc3c2NC=NC[C@@H]3O)C[C@H]1O | 8.27 µM (active) | 
